Values without a mark were called inactive. Records with an inconclusive call do not appear. The source made the active and inactive calls. Unless noted, calls come from the whole dose curve; as a rule, active = well fitted curve in the direction sought with a large enough effect in the repeat runs; inconclusive = weak or mixed curves; inactive = no such curve, though single readings can be large; an effect the other way counts as inactive or inconclusive.

Assay [1] is described as follows: qHTS assay to identify small molecule agonists of the hypoxia (HIF-1) signaling pathway - cell viability counter screen (AID 1224844; calls by dose curve; note: nearly all actives have a fitted effect of over 50% in size). In outline:
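Cytotoxicity measured by CellTiter-Glo ATP luminescence in the wells also read for beta-lactamase signal. Cells were HRE-bla ME-180 (2,000/well, 0.5% dialyzed FBS), exposed to compounds for 17 h at 37C.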
A general note: In qHTS, concentration-response curves come from the screen itself.

Assay [2] can be described thus: qHTS assay to identify small molecule agonists of the hypoxia (HIF-1) signaling pathway (AID 1224846; active = well fitted activation curve with a large enough effect in the signal ratio in the repeat runs, not every such curve was filed as active; the % refers to the signal ratio). In outline: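 Compounds added to ME-180 cells carrying hypoxia-response-element beta-lactamase reporter (0.5% dialyzed FBS, 5 h preplating), 17 h at 37C; agonist activity detected by CCF4-AM B/G FRET read-out.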
The nature of assay [3]: qHTS assay to identify small molecule agonists of H2AX - cell viability counter screen (AID 1224847; calls by dose curve; note: top concentration of the series differs between compounds; nearly all actives have a fitted effect of over 30% in size). In outline: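 Compounds tested at 15 concentrations were incubated 3 hr at 37C with wild-type CHO-K1 cells; cellular ATP-based luminescence (CellTiter-Glo) indicated viability.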
Assay [4] in a line: qHTS RealTime-Glo MT Cell Viability Assay in HEK293 cells - 32 hour (AID 1224868). Note: nearly all actives have a fitted effect of over 50% in size. Note: potency is the fitted concentration of half-maximal effect. In outline:
(§1)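 Quantitative high-throughput screen of the Tox21 10K library in HEK293: cells and RealTime-Glo reagents plated together, compound added at 5 h, luminescence monitored through 40 h at 37 C.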

A short description of assay [5]: A CellTox Green Cytotoxicity Assay to monitor cytotoxicity in HEK293 cells - 0 hour (AID 1224869). Note: nearly all actives have a fitted effect of over 50% in size. In outline:
(§2)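 Fluorescence from a DNA-binding dye excluded by viable cells was measured repeatedly in the same HEK293 wells (600 cells/well) during continuous compound exposure at 37 C. Each assay gives one read point: 0, 8, 16, 24, 32 or 40 h.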

Assay [6] in a line: qHTS RealTime-Glo MT Cell Viability Assay in HepG2 cells - 40 hour (AID 1224870). Note: nearly all actives have a fitted effect of over 50% in size. In outline: (§3)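 HepG2 cells (600/well) mixed with RealTime-Glo MT reagent, settled 5 h at 37 C/5% CO2 before compound addition. Nonlytic NanoLuc luminescence from viable-cell prosubstrate reduction read repeatedly during 40 h treatment at 37 C.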
Assay [7] can be described thus: A CellTox Green Cytotoxicity Assay to monitor cytotoxicity in HEK293 cells - 40 hour (AID 1224871). Note: nearly all actives have a fitted effect of over 45% in size. The gist of the method:
as §2

Assay [8] is described as follows: qHTS RealTime-Glo MT Cell Viability Assay in HEK293 cells - 16 hour (AID 1224872). Note: nearly all actives have a fitted effect of over 50% in size. Note: potency is the fitted concentration of half-maximal effect. The gist of the method: as §1
The nature of assay [9]: qHTS RealTime-Glo MT Cell Viability Assay in HEK293 cells - 40 hour (AID 1224874). Note: nearly all actives have a fitted effect of over 50% in size. Note: potency is the fitted concentration of half-maximal effect. To be noted: RealTime-Glo luminescence; max response: stronger effect = lower value. In outline:
(§4)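 Luminescence, which tracks viable cell number through reduction of the prosubstrate to a NanoLuc substrate, was read over continuous 37 C culture. Cells (600/well) were premixed with reagent and rested 5 h before 23 nL of compound in DMSO was pinned.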

A short description of assay [10]: A CellTox Green Cytotoxicity Assay to monitor cytotoxicity in HEK293 cells - 24 hour (AID 1224875). Note: nearly all actives have a fitted effect of over 45% in size. In outline:
as §2

Assay [11] can be described thus: A CellTox Green Cytotoxicity Assay to monitor cytotoxicity in HepG2 cells - 16 hour (AID 1224876). Note: nearly all actives have a fitted effect of over 45% in size. The gist of the method: (§5)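 Real-time cytotoxicity: fluorescence of a cell-impermeant cyanine dye binding DNA of dead HepG2 cells, measured repeatedly (0–40 h) during compound exposure at 37 C. Cells seeded 600/well with reagent, dosed after 5 h.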
Assay [12] can be described thus: qHTS RealTime-Glo MT Cell Viability Assay in HepG2 cells - 32 hour (AID 1224877). Note: nearly all actives have a fitted effect of over 55% in size. In outline:
(§6)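 Compound treatment began 5 h after plating HepG2 cells (600/well) with NanoLuc luciferase and prosubstrate. Plates stayed at 37 C for 40 h; luminescence was captured at six time points, 0 h through 40 h.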

Assay [13] can be described thus: A CellTox Green Cytotoxicity Assay to monitor cytotoxicity in HepG2 cells - 24 hour (AID 1224878). Note: nearly all actives have a fitted effect of over 45% in size. The gist of the method:
as §5

Assay [14] can be described thus: A CellTox Green Cytotoxicity Assay to monitor cytotoxicity in HepG2 cells - 40 hour (AID 1224879). Note: nearly all actives have a fitted effect of over 40% in size. The gist of the method:
as §5

Assay [15] can be described thus: qHTS RealTime-Glo MT Cell Viability Assay in HEK293 cells - 0 hour (AID 1224880). In outline: as §4
Assay [16] is described as follows: qHTS assay to identify small molecule agonists of H2AX (AID 1224845; active = well fitted activation curve with a large enough effect in the signal ratio in the repeat runs, not every such curve was filed as active; the % refers to the signal ratio). In outline:
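Wild-type CHO-K1 cells, plated overnight, exposed 3hr at 37C to 15 concentrations (0.76% DMSO final). Lysed, then HTRF anti-pH2AX (S139) cryptate and anti-H2AX-d2 antibodies, 24 hr room temperature; 665/620 nm emission read.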

Assay [17] in a line: qHTS RealTime-Glo MT Cell Viability Assay in HepG2 cells - 24 hour (AID 1224867). Note: nearly all actives have a fitted effect of over 50% in size. In outline: as §6
Assay [18] in a line: qHTS RealTime-Glo MT Cell Viability Assay in HepG2 cells - 8 hour (AID 1224873). Note: nearly all actives have a fitted effect of over 55% in size. In outline: as §3
Assay [19] in a line: qHTS assay to identify small molecule antagonists of the estrogen related receptor (ERR) signaling pathway from Tox21 library (AID 1224848). Note: nearly all actives have a fitted effect of over 50% in size. In outline: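 Compounds dissolved in DMSO are pin-transferred onto ERR reporter cells (2,000 per well) that have settled for 6 h at 37 C. Plates then incubate 18 h at 37 C before ONE-Glo luciferase reagent and a luminescence read 30 min later.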

Assay [20] in a line: qHTS assay to identify small molecule agonists of the estrogen related receptor (ERR) signaling pathway from Tox21 library (AID 1224849; calls by dose curve; note: nearly all actives have a fitted effect of over 15% in size). The note with it: ERR reporter cell line, ONE-Glo luciferase, 18 h; at 92.4 µM (top of the series) unless noted. In outline: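 Luminescent agonist read-out (One-Glo, 30-minute room-temperature incubation) following 18-hour compound treatment at 37 C of the ERR cell line, which had been plated 6 hours before dosing.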
% is set by controls: 0 for no effect and ±100 for the full control effect.

For `O=C1OC(=O)C2C3C=CC(C3)C12` (configuration not stated), the Potency result in assay [1], in assay [2], in assay [3], in [4], in [5] and in assay [6] was “inactive” in each case. Also, the Potency result in assay [7], in [8], in assay [10], in assay [11], in assay [12] and in assay [13] was “inactive” in each case. Also, the Potency result in [14] and in assay [15] was “inactive” throughout. In addition, the max response in assay [9] was 12.9%.
For the compound `Brc1c2ccccc2cc2ccccc12`, the Potency entry in assay [1], in assay [16], in assay [17], in [6], in assay [7] and in [10] was “inactive” each time. The Potency entry in assay [11], in assay [12], in assay [13], in [14] and in [15] was “inactive” throughout. Besides, the max response in assay [9] was -17.1%.
Turning to `CC(=O)OC[C@H]1O[C@@H](n2ncc(=O)[nH]c2=O)[C@H](OC(C)=O)[C@@H]1OC(C)=O`, the Potency entry in [1], in [2], in [3], in [17], in [4] and in assay [6] was “inactive” each time. In addition, the Potency entry in assay [7], in assay [8], in assay [18], in assay [10], in assay [11] and in assay [12] was “inactive” throughout. The Potency entry in assay [13] and in [14] was “inactive” each time.
In the case of `CCCNCC(O)COc1ccccc1C(=O)CCc1ccccc1` (configuration not stated), the Potency result in assay [1], in [16], in [5], in [6], in assay [7] and in assay [12] was “inactive” in each case. In addition, the Potency was 2390 nM (active) in assay [4], 2130 nM (active) in assay [8] and 2390 nM (active) in assay [9].
In the case of `CC1OC(=O)C(C)OC1=O` (configuration not stated), the Potency entry in assay [1], in assay [2], in assay [3], in [17], in assay [4] and in assay [5] was “inactive” in each case. Besides, the Potency result in [6], in assay [7], in assay [8], in assay [18], in [11] and in [12] was “inactive” throughout. Moreover, the Potency entry in assay [13], in [14] and in assay [15] was “inactive” throughout. Further, the max response in assay [9] is -4.59%.
With `Nc1cc(C(=O)O)c(O)c(S(=O)(=O)O)c1`, the Potency result in [1], in assay [2], in assay [3], in [19], in [4] and in [5] was “inactive” each time. Besides, the Potency result in assay [6], in assay [7], in assay [8], in [18], in assay [10] and in [12] was “inactive” throughout. Further, the Potency result in assay [13], in [14] and in [15] was “inactive” each time. Moreover, the activity change, positive = activation in [20] was 7.51%. In [9], the max response is 9.59%.
For the compound `CCCCC1=NC2(CCCC2)C(=O)N1Cc1ccc(-c2ccccc2-c2nn[nH]n2)cc1`, the Potency result in assay [1], in assay [16], in assay [17], in assay [4], in assay [5] and in [6] was “inactive” throughout. For the same compound, the Potency result in [7], in assay [18], in assay [11], in assay [12], in assay [13] and in [14] was “inactive” in each case. Also, in assay [15], the Potency entry is “inactive”. Moreover, the max response in assay [9] was -1.18%.

Source of the values: PubChem BioAssay (Tox21).
